For 13 molecules, composite z-score and z-score results are on record in PubChem BioAssay.

Each structure is given as a SMILES string.

For test [1], the system named is Human papillomavirus type 1a protein E7 (residues 44-93). Description: small molecules binding HPV E7 44-93 – biochemical, small-molecule microarray, residues 44-93, 635 nm fluorescence, primary screen (AID 1108).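 Note: E7 fragment applied at 1 µg/mL in TBST for 1 h at 4 C; score combines spot fluorescence with its signal to noise ratio.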 The note with it: fluorescence 635 nm, higher = more signal.
A short description of test [2]: hepatitis C replication reporter changes, two-sided – Huh7 cells, luciferase reporter, HCV replication inhibitor project, primary screen (AID 1109).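 Note: huh7 hepatoma cells harbouring a luciferase neomycin HCV replicon reporter; luciferase luminescence as measure of HCV replicon replication; test concentration not given here.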 The following applies: Huh7 HCV replicon luciferase reporter, 48 h; higher = more signal.
In test [3] the target is Left-right determination factor 2 (Homo sapiens) (UniProt O00292). Description: small molecules binding LEFTY2 protein – biochemical, small-molecule microarray, 635 nm fluorescence scan, primary screen (AID 1110). The note with it: higher = more signal.
Left-right determination factor 2 (Homo sapiens), sequence (O00292 whole entry, looked up): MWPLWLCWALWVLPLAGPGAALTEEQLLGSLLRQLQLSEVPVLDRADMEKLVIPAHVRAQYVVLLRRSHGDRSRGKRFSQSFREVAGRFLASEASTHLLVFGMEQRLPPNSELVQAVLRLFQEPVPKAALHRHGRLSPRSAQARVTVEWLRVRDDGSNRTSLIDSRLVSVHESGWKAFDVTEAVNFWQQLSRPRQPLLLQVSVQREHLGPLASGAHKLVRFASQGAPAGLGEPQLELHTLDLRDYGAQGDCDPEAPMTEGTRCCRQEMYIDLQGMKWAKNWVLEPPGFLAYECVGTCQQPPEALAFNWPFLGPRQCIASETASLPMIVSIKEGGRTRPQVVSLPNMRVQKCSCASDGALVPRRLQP
Test [4] has as its target Calmodulin-1 (Homo sapiens) (UniProt P0DP23). In words: small molecules binding calmodulin-1 with EGTA – biochemical, small-molecule microarray, Cy5-labelled CALM1, profiling panel (AID 1111).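 Note: labelled calmodulin applied in Tris saline Tween buffer holding calcium plus EGTA and DTT.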 The note with it: Cy5-CALM1 binding fluorescence, higher = more signal.
Test [5] has the same target. Description: small molecules binding Ca-loaded calmodulin-1 – biochemical, small-molecule microarray, Cy5-labelled CALM1, plus calcium, artefact control for SMM control-protein annotation, profiling panel (AID 1112).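 Note: score merges spot fluorescence with signal to noise from triplicate slides.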 The following applies: Cy5-CALM1 binding fluorescence, higher = more signal.
A short description of test [6]: probe aWnt5a binding to arrayed compounds – biochemical, biotinylated probe, 635/667 nm fluorescence, primary screen (AID 1113).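 Note: score merges 667 nm fluorescence intensity with signal-to-noise per printed feature.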 The note with it: small-molecule microarray, higher = more signal.
Test [7] can be described thus: probe aShh binding to arrayed compounds – biochemical, biotinylated probe, 635/667 nm fluorescence, primary screen (AID 1114).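 Note: probe is biotin-labelled aShh protein from a stem cell growth factor screen; measures binding of labelled protein to compounds printed on the slide; score merges feature fluorescence at 667 nm with signal-to-noise.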 The note with it: small-molecule microarray, higher = more signal.
A short description of test [8]: probe aNog binding to arrayed compounds – biochemical, biotinylated probe, 635/667 nm fluorescence, primary screen (AID 1115).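 Note: probe is biotinylated aNog protein used at 0.15 µg/mL for 1 h at 4 C; z-score combines 667 nm fluorescence of each spot with its signal to noise.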 The following applies: small-molecule microarray, higher = more signal.
Test [9] has as its target Torsin-1A-interacting protein 1 (Homo sapiens) (UniProt Q5JTV8). Description: compound microarray binding of lysate hLAP1 – cell lysate, small-molecule microarray, COS7 lysate, 635/667 nm fluorescence, primary screen (AID 1116). The following applies: 635 nm fluorescence, higher = more signal.
Test [10] deals with Alpha-bungarotoxin (Bungarus multicinctus) (UniProt P60615). In words: compounds binding labelled alpha-BTX control protein – biochemical, small-molecule microarray, Alexa647 label, 635/667 nm fluorescence, artefact control for SMM control protein annotation, profiling panel (AID 1117). The following applies: alpha-BTX-A647 binding fluorescence, higher = more signal.
Alpha-bungarotoxin (Bungarus multicinctus), sequence (P60615 whole entry, looked up): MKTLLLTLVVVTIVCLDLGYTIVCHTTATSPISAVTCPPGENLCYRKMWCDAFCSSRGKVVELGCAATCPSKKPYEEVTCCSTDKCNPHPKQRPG

Torsin-1A-interacting protein 1 (Homo sapiens), sequence (Q5JTV8 whole entry, looked up): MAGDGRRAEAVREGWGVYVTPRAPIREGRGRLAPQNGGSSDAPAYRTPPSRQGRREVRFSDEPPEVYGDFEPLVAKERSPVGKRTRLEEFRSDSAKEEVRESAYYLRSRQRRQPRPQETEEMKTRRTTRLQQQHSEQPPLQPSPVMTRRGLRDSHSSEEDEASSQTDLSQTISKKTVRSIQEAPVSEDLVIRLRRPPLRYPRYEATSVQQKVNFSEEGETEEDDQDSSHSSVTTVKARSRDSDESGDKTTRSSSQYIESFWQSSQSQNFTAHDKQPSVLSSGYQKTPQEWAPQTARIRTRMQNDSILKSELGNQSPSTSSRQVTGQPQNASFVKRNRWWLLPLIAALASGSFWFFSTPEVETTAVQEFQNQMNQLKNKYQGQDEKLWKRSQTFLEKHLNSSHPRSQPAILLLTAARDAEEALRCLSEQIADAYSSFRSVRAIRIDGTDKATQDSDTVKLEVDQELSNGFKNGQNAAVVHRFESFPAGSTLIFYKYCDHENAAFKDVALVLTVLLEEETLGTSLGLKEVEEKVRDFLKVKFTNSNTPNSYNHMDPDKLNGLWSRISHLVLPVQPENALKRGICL

Regarding `COC(=O)C(CC#Cc1ccc2c(c1)[C@]1(C(=O)N2)[C@H](c2ccccc2OCCO)N2[C@H](c3ccccc3)[C@H](c3ccccc3)OC(=O)[C@H]2[C@@H]1C(=O)N1CCN(c2ncccn2)CC1)C(=O)OC`, the composite z-score was 1.37 in [1]; 0.595 in [3]; 0.999 in test [4]; -0.154 in test [5]; -0.152 in test [6]; 0.178 in [7]. Also, the composite z-score in test [8] was -0.158; in test [9], 0.664; in test [10], 0.876. The molecule also gave a z-score in [2] of -2.63.
For the molecule `CCCCC(=C=CC[C@H](O)c1ccccc1OCCO)CCO`, the composite z-score was 0.5 in test [1]; -0.115 in test [3]; -0.541 in test [4]; -0.533 in test [5]; -0.0031 in test [6]; -0.108 in test [7]. Besides, the composite z-score in test [8] is 0.0796; in [9], 0.228; in [10] it was 0.124. Further, the z-score in [2] is -1.69.
For `CN1C(=O)C2C(C1=O)C1C=C(CCCO)C2C(C2CC2)N1C` (stereo not given), the composite z-score is -0.524 in [1]; -0.151 in test [3]; 0.394 in [4]; 0.535 in [5]; -0.328 in [6]; 0.0062 in test [7]. Further, the composite z-score in test [8] is -0.0477; in test [9] it was 2.83; in test [10], -0.685. Further, the z-score in test [2] turned out to be 0.669.
As for `C=C(C(=O)CC[C@@H](OC(=O)c1ccccc1-c1ccccc1C(=O)O)c1ccc(OCCO)cc1)C(C)C`, the composite z-score is 1.33 in test [1]; 0.63 in test [3]; 0.653 in [4]; -0.698 in test [5]; 0.0162 in test [6]; 0.108 in [7]. Moreover, the composite z-score was -0.095 in test [8], 1.3 in [9] and 0.478 in test [10]. The same molecule came in with a z-score in test [2] of -2.58.
Consider `C=CCOC(=O)[C@@H]1[C@H]2C(=O)O[C@H](c3ccccc3)[C@H](c3ccccc3)N2[C@H](c2ccc(OCCOC(=O)[C@H]3C[C@H]4C(=O)N[C@@H](CCCCN(C)C)C(=O)N4[C@H]3c3cccc(OCCO)c3)cc2)[C@@]12C(=O)Nc1ccccc12`, for which the composite z-score in [1] was 0.313; in test [3] it was -1.19; in test [4] it was 0.12; in test [5], 0.177; in test [6], -0.033; in test [7], 0.584. In addition, the composite z-score is 0.511 in [8], 0.518 in test [9] and 0.175 in [10]. The molecule also registered a z-score in test [2] of -0.772.
For `COc1ccc([Si](C)(C)[C@H]2[C@H](CC(=O)N3CCC[C@H]3CO)O[C@@]3(C(=O)N(Cc4cccc(N5CCCCC5=O)c4)c4ccccc43)[C@@H]2C)cc1`, the composite z-score in test [1] is 1.3; in [3], 0.854; in test [4] it was 0.733; in test [5], 0.222; in [6], -0.101; in [7], 0.396. The values for the composite z-score in [8], in test [9] and in test [10] were 0.381, 1.06 and 1.22, respectively. Further, in test [2], the z-score was -2.54.
For the molecule `Cc1c(NC(=O)/C(C#N)=C/C=C/c2ccc([N+](=O)[O-])cc2)c(=O)n(-c2ccccc2)n1C`, the composite z-score in test [1] was 0.572; in test [3], 0.328; in [4], 1.97; in test [5], 0.72; in test [6] it was -0.0792; in [7] it was -0.0769. In addition, the values for the composite z-score in test [8], in test [9] and in [10] were 0.457, 1.37 and 1.13, respectively. This molecule also yielded a z-score in [2] of -1.71.
On to `C[C@H]1C2[C@H](Cc3ccccc3)NC(=O)[C@]23C(=O)N[C@@H](Cc2ccccc2)C(=O)N2CCC[C@H]2C(=O)NC/C=C/CC/C=C/C3[C@@H]2O[C@]12C` (stereo not given in full), for which the composite z-score in test [1] was 0.611; in test [3], 0.148; in [4], -0.133; in test [5], -0.945; in [6] it was -0.156; in [7], -0.221. For the same molecule, the composite z-score in [8] was -0.0503; in test [9], 0.0565; in [10], 0.857. Further, the z-score in test [2] was -0.382.
On to `[N-]=[N+]=NCc1ccccc1[C@H]1OC(c2ccc(OCCCO)cc2)=N[C@@]1(CCS(=O)(=O)c1ccccc1)C(=O)NCCN1CCOCC1`, for which the composite z-score was 1.49 in test [1]; 0.0744 in [3]; 1.39 in [4]; 0.593 in test [5]; 0.143 in test [6]; -0.107 in [7]. Also, the composite z-score was -0.612 in test [8], 1.06 in test [9] and 1.3 in [10]. Also, the z-score in test [2] was -0.233.
Turning to `COc1cc2c(cc1OC)CN(C(=O)[C@@H]1[C@H]3C(=O)O[C@H](c4ccccc4)[C@H](c4ccccc4)N3[C@H](c3ccc(O)cc3)[C@@]13C(=O)Nc1ccc(C#CC4=CCCCC4)cc13)CC2`, the composite z-score in [1] was 0.244; in test [3] it was 0.512; in test [4], 1.07; in test [5] it was 0.319; in test [6], 0.0044; in test [7], -0.011. Moreover, the composite z-score in [8] is 0.14; in test [9], 0.635; in test [10] it was 0.891. Also, the z-score in [2] was -1.49.
As for `COc1ccc(CCNC(=O)[C@@]2(c3ccc([N+](=O)[O-])cc3)CC(=O)N(C3CCCCC3)[C@@H]2c2ccc(CO)cc2I)cc1`, the composite z-score in test [1] is 0.535; in test [3] it was 0.497; in [4], 0.529; in test [5] it was 0.113; in [6], -0.0643; in test [7], 0.108. Further, the composite z-score in test [8] was 0.639; in test [9], 0.733; in [10], 0.201. In test [2], this molecule registered a z-score of -2.57.
`COC(=O)[C@@]1(Cc2ccccc2)[C@H]2c3cc(C(=O)N(C)C)n(Cc4nc5ccccc5[nH]4)c3C[C@H]2CN1C(=O)c1ccccc1`: the composite z-score in [1] is 1.33; in test [3], -0.4; in test [4], 0.492; in test [5], 1.2; in test [6], 0.0328; in test [7], 0.108. The composite z-score was determined as 2.16 in [8], 1.62 in test [9] and 1.3 in test [10]. Further, the z-score in test [2] amounted to 0.401.
Consider `COC(=O)[C@]1(Cc2ccccc2N=[N+]=[N-])N=C(c2ccc(OCCCO)cc2)O[C@@H]1c1ccccc1CN=[N+]=[N-]`, for which the composite z-score in [1] was 1.37; in [3] it was 0.112; in test [4], 0.149; in test [5] it was -0.529; in [6], -0.148; in test [7], -0.0324. For the same molecule, the results for the composite z-score in [8], in [9] and in test [10] were 1.14, 1.3 and 0.874, respectively. This molecule had a z-score in [2] of -3.42.
